This is an account of results in PubChem BioAssay AID588397 (National Center for Advancing Translational Sciences (NCATS), 2011).

The campaign covered roughly 1,300 compounds. About 1,000 (77%) were called active. Inconclusive results (about 7%) are left out. The set was probably picked from earlier hits. The list shows a part of the results. Unmarked numbers belong to inactive results. Calls come from the whole dose curve; as a rule, active = well fitted inhibition curve with a large enough effect; inconclusive = small, poorly fitted or top-dose-only effect; inactive = no such curve, though single readings can be large or run the other way.
% is set by controls: 0 for no effect and ±100 for the full control effect; potency is the fitted concentration of half-maximal effect.

The assay is described as follows: qHTS of small molecules that selectively kill Giardia lamblia: Hit Validation.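 Note: viability measured as ATP content by luminescence so killing lowers signal; trophozoites exposed to compounds for 48 h anaerobically at 37 °C; nearly all actives have a fitted effect of over 65% in size.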 The conditions noted are these: Giardia lamblia trophozoite viability, dose-response; series mostly up to 38.3 µM; activity change, negative = killing: at the top concentration. In a few lines: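 HTS viability screen: compound-treated trophozoites (100 cells/well) are kept anaerobic at 37 deg C for 48 hrs, and surviving cells are detected through ATP-dependent luminescence.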
In the case of `O=C(N/N=C/c1ccc([N+](=O)[O-])o1)C1CC1`, the Potency is 1160 nM (active).

`O=C(Nc1ccc(-c2cn3ccsc3n2)cc1)C1CC1`: the Potency is 3260 nM (active).

`O=C(NCc1ccc(Cl)cc1)C1CCC(CNS(=O)(=O)c2ccccc2)CC1` (configuration not stated): the “activity change, negative = killing” value was 7.82%.

`O=C(Nc1ncc([N+](=O)[O-])s1)C1CC(=O)N(c2ccc(F)cc2)C1` (configuration not stated): the Potency was 1030 nM (active).

As to `CC1(C)Oc2cc3oc(-c4cc(O)cc(O)c4)cc3cc2CC1O` (configuration not stated), the Potency is 1450 nM (active).

On to `COc1cc(Nc2ccc(C)cc2)c([N+](=O)[O-])nc1[N+](=O)[O-]`, for which the Potency was 1450 nM (active).

For `O=C(N/N=C\c1ccc([N+](=O)[O-])s1)C1COc2ccccc2O1` (configuration not stated), the Potency is 4100 nM (active).

For `Cc1ccc(CNC(=O)CSc2ccsc2[N+](=O)[O-])cc1`, the Potency was 2590 nM (active).

Take `O=C(Nc1cccc(NC(=O)c2ccc([N+](=O)[O-])o2)c1)c1ccco1`: the Potency was 729 nM (active).

Take `Cc1cc(C)cc(N=c2c([N+](=O)[O-])nn(-c3ccc(Cl)cc3)n2O)c1`: the Potency was 1300 nM (active).

On to `CC(NC(=O)C12CC3CC(CC(C3)C1)C2)C(=O)NN=Cc1ccc([N+](=O)[O-])o1` (configuration not stated), for which the Potency was 1830 nM (active).

Regarding `COc1ccc(-c2coc3cc(O)ccc3c2=O)cc1`, the Potency was 1160 nM (active).

`COc1ccc(OC)c2c(C)c(C)[nH]c12`: the “activity change, negative = killing” value was 1.8%.

Turning to `O=[N+]([O-])c1nn(-c2ccccc2)[n+]([O-])c1N1CCN(c2ccccc2)CC1`, the Potency is 1300 nM (active).

On to `COc1ccc(NC(=O)c2ccc([N+](=O)[O-])cc2[N+](=O)[O-])c(OC)c1`, for which the Potency was 10300 nM (active).

Regarding `Cc1ccc(C(=O)N/N=C/c2ccc([N+](=O)[O-])s2)cc1`, the Potency is 1030 nM (active).

Consider `O=[N+]([O-])c1ccc(/C=N/Nc2nc(N3CCCC3)nc(N3CCCC3)n2)o1`, for which the Potency is 2050 nM (active).

`CCN(CC)CCNC(=O)c1ccc(NC(=O)COc2ccc3c(c2)CCC3)cc1`: the “activity change, negative = killing” value is -8.63%.

Turning to `CN(C)c1ccc(/C=C/c2ccc3ccccc3[n+]2[O-])cc1`, the Potency is 1030 nM (active).

As for `O=C1c2ccccc2C(=O)C1c1ccncc1`, the Potency is 7290 nM (active).

For the compound `O=[N+]([O-])c1ccc(N2CCN(CCO)CC2)c2ncccc12`, the Potency is 1450 nM (active).

As for `Cc1ccnc(NC(=S)NC(=O)c2cccs2)c1`, the Potency was 6500 nM (active).

For the compound `O=C(Nc1ccccc1O)c1ccc([N+](=O)[O-])cc1`, the Potency is 9180 nM (active).

On to `O=C1CC(c2ccc(F)cc2)CC2=C1C(c1ccc([N+](=O)[O-])o1)Nc1ccccc1N2` (configuration not stated), for which the Potency was 163 nM (active).

In the case of `Cc1cccc(-n2nc([N+](=O)[O-])c(=NC3CCN(Cc4ccccc4)CC3)n2O)c1`, the Potency was 729 nM (active).

Regarding `Cc1ccc(OCC(=O)N(Cc2cccc(Cl)c2)C2CCS(=O)(=O)C2)cc1C` (configuration not stated), the “activity change, negative = killing” value is -0.809%.

Regarding `CN(C)S(=O)(=O)c1cccc(C(=O)NCCNC(=O)c2cccc(S(=O)(=O)N(C)C)c2)c1`, the “activity change, negative = killing” value was 15.2%.

`CC(=O)NC(Cc1cccc(C)c1)C(=O)NC1CCN(c2ncccc2[N+](=O)[O-])CC1` (configuration not stated): the Potency is 4600 nM (active).

For the compound `Cc1ccc(CNC(=O)c2ccc([N+](=O)[O-])o2)cc1`, the Potency was 1830 nM (active).

In the case of `COc1ccc(-n2nc([N+](=O)[O-])c(=NCCCN3CCCC3=O)n2O)cc1`, the Potency is 2050 nM (active).

For `O=C(COc1cccnc1[N+](=O)[O-])Nc1cc(Cl)ccc1Cl`, the Potency is 4600 nM (active).

As for `O=C(NCc1ccccn1)C1CCCN(S(=O)(=O)c2cc(Cl)ccc2Cl)C1` (configuration not stated), the Potency is 1030 nM (active).
